Bioassay records (PubChem)
MT1-MMP txn act: MT1-MMP promoter transcription activation; hit rate 0.16% among 86,000; HT1080 MT1-MMP promoter luciferase reporter, luminescence, overnight; active compounds read high; activation factor at 10 µM; AID 750;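 active means activation factor of at least 2 for MT1-MMP transcription at 10 µM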
Smad3 inh: Smad3 (human) transcription factor binding inhibition. P84022. inhibition, % at 25 µM. TR-FRET Smad3/Dy647-FoxH1 peptide binding, europium anti-His. AID 630. hit rate 0.29% among 88,000;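 active means compounds that reduce the energy-transfer binding signal between the protein and its labelled peptide by more than half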;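 further: 0% = Smad3 plus labelled peptide maximal FRET and 100% = peptide-only background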
Target sequence (P84022 whole entry, looked up): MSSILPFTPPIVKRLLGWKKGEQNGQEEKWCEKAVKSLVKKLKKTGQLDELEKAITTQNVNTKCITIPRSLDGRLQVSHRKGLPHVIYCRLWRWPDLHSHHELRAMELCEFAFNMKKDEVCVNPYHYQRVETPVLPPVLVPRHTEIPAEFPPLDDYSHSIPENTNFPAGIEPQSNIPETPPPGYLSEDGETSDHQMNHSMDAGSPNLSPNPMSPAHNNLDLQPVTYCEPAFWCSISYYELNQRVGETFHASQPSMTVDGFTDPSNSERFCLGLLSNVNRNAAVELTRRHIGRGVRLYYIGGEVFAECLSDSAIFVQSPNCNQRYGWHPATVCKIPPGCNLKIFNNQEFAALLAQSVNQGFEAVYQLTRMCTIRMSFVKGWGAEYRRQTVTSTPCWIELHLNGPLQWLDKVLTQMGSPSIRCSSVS
Measles CPE: protection of cells from measles virus | Measles virus-infected cells, CPE protection, absorbance | protection (pct of control), % at 4 µM | hit rate 1.5% among 140,000 | AID 841; in the data active means protection mostly above about 24%, no sharp cut-off; inactive means mostly below about 26%
The depositor's hits bear a star. An excerpt weighted towards active compounds, which were near 1.7% of everything screened.

How did CC(CC(=O)O)(CC(=O)O)C(=O)O do in these assays?
Smad3 inh: 4

Results for COc1ccc(C(=O)N(C)Cc2ccccc2)cc1Br ?
Measles CPE: 3

What do the screens show for `Cc1ccoc1C(=O)NCCCNC(=O)c1occc1C`?
MT1-MMP txn act: 1; Smad3 inh: 0; Measles CPE: 11

Results for Oc1ccccc1C(Sc1nc2ccccc2s1)Sc1nc2ccccc2s1 ?
Smad3 inh: 78*

How did C/C(=N\NS(=O)(=O)c1ccc(C)cc1)P(=O)(O)O do in these assays?
Smad3 inh: 6

What do the screens show for `COc1cc2c(cc1NC(=O)CSc1nc3ccc(C)cc3[nH]1)oc1ccccc12`?
Measles CPE: 18

How did COc1ccc(CSc2nnnn2-c2ccccc2)cc1 do in these assays?
MT1-MMP txn act: 1.2; Smad3 inh: 6; Measles CPE: 22

Results for C/C(=C\C1CCCCC1)C(NC(=O)c1cccnc1)c1ccc(-c2ccccc2)cc1 (stereo not given) ?
MT1-MMP txn act: 1.2

How did O=C(O)c1ccc(S(=O)(=O)N=Nc2c(O)[nH]c3ccccc23)cc1 do in these assays?
Smad3 inh: 40

How did COc1ccc(NC(=O)c2n[nH]c(=O)c3ccccc23)cc1S(=O)(=O)N1CCCCC1 do in these assays?
Measles CPE: 21

Results for O=C1Nc2ccccc2C1=Nc1cccc2ncccc12 ?
Smad3 inh: -2

Results for O=C(COC(=O)C1c2ccccc2Oc2ccccc21)NC1CCS(=O)(=O)C1 (stereo not given) ?
MT1-MMP txn act: 1; Smad3 inh: 2; Measles CPE: active

Results for CCCCNC(=O)C1CCN(Cc2ccc(OCc3ccccc3)cc2)CC1 ?
MT1-MMP txn act: 2*; Smad3 inh: -2; Measles CPE: 16

What do the screens show for `CCCn1c(=O)n(N)c2ccccc21`?
Measles CPE: 18

Results for COC(=O)C1=C(O)CSC1=Nc1ccc(C)cc1 ?
Measles CPE: 26*

Results for O=C(Cc1ccccc1F)Nc1nc(-c2cccs2)cs1 ?
MT1-MMP txn act: 1.6; Smad3 inh: -4; Measles CPE: 57*

How did CC1=c2c(oc3cc(O)c(Nc4c(C)cc(O)cc4O)c(C)c23)=CC(=O)C1=Nc1c(C)cc(O)cc1O do in these assays?
Smad3 inh: -4

How did CN(C)Cc1ccccc1Cc1ccccc1 do in these assays?
Measles CPE: 38*

How did COc1ccc(C=Nc2c(O)ccc3ccccc23)cc1OC do in these assays?
Smad3 inh: 0

How did COCc1nnc(NC(=O)CSc2ccc(C)cc2)s1 do in these assays?
MT1-MMP txn act: 1.1; Smad3 inh: 5; Measles CPE: 23*

How did O=C(O)[C@@H]1CCN(Cc2oc(CO)cc(=O)c2O)C1 do in these assays?
Smad3 inh: -5

Results for FC(F)(F)c1cccc(Cn2nnnc2-c2cccc(C(F)(F)F)c2)c1 ?
Measles CPE: 14

How did CCCCCOCC(O)CCC(=O)NN (stereo not given) do in these assays?
Measles CPE: 19

What do the screens show for `CS(=O)(=O)Nc1cccc(C(=O)CC2(O)C(=O)Nc3ccccc32)c1` (stereo not given)?
MT1-MMP txn act: 1.3; Smad3 inh: -3; Measles CPE: 7

Results for CCC1=C2CC[C@H]3C(=O)N(CC(=O)OC)C(=O)[C@H]3[C@H]2[C@@]2(C)C(=O)N(CC3CC3)C(=O)N2C1=O ?
MT1-MMP txn act: 1.2

What do the screens show for `Cc1ccc(/C=N/NC(=O)CC(=O)NCc2cccnc2)cc1`?
Measles CPE: 5

What do the screens show for `CCOC(=O)Nc1cc(C(=O)OC)ccc1C`?
Measles CPE: 33*

Results for COc1ccccc1NC(=O)c1ccc(NC(=O)COC(=O)C2CCCCC2)cc1 ?
Measles CPE: 49*

What do the screens show for `CCc1ccc(C2(O)CC(C(F)(F)F)=NN2C(=O)Cc2ccc([N+](=O)[O-])cc2)cc1` (stereo not given)?
MT1-MMP txn act: 2*; Smad3 inh: -5; Measles CPE: 13

Results for COc1cc(NC(=S)NCCC(c2ccccc2)c2ccccc2)c(OC)cc1Cl ?
Measles CPE: 38*

Results for CCC1=C2CC[C@H]3C(=O)N(c4ccccc4)C(=O)[C@H]3[C@H]2[C@@]2(Cc3ccccc3)C(=NCCc3c[nH]c4ccccc34)OC(=O)N2C1=O ?
MT1-MMP txn act: 1.2

How did Nc1nc(-c2cc(-c3cccc4ccccc34)nc(N)n2)cc(-c2cccc3ccccc23)n1 do in these assays?
Smad3 inh: 10

What do the screens show for `O=C1COc2ccc(C(=O)c3ccccc3C(=O)NCc3ccco3)cc2N1`?
MT1-MMP txn act: 0.9; Smad3 inh: -11; Measles CPE: 5

How did CCOC(=O)C1Cc2c([nH]c3ccccc23)CN1 (stereo not given) do in these assays?
MT1-MMP txn act: 1.2; Smad3 inh: 8; Measles CPE: 42*

What do the screens show for `O=C(Nc1ncc(S(=O)(=O)c2ccc([N+](=O)[O-])cc2)s1)c1ccc2ccccc2c1`?
Measles CPE: 19

What do the screens show for `COC(=O)[C@@]1(Cc2ccc(OC)cc2)[C@H]2c3cc(C(=O)N(C)C)n(Cc4ccc(C)c(F)c4F)c3C[C@H]2CN1C(=O)c1ccccc1`?
MT1-MMP txn act: 1.1

What do the screens show for `O=C(O)CSc1nnc(-c2ccccc2)o1`?
MT1-MMP txn act: 0.9; Smad3 inh: -5; Measles CPE: 33*

How did O=C(O)C[C@H](Nc1ccccc1)C(=O)O do in these assays?
Smad3 inh: 0

Results for CC(C)c1onc(C(=O)N2CCCCC2)c1[N+](=O)[O-] ?
Measles CPE: 9

Results for COC(=O)c1ccc(C(NC(=O)OCc2ccccc2)/C(I)=C/[C@@H](C)C(=O)NCC2CC2)cc1 (stereo not given in full) ?
MT1-MMP txn act: 1.1

What do the screens show for `O=C(C1CCN(Cc2ccc(OCc3ccccc3)cc2)CC1)N1CCCC1`?
MT1-MMP txn act: 1.2; Smad3 inh: 2; Measles CPE: 7

What do the screens show for `COc1cc(NC(=O)c2cc3ccccc3o2)c(OC)cc1Br`?
MT1-MMP txn act: 1.1; Measles CPE: -1

What do the screens show for `COC(=O)c1ccc(C(/C=C/[C@@H](C)C(=O)NCc2cc(C)n(C)n2)NC(=O)OCc2ccccc2)cc1` (stereo not given in full)?
MT1-MMP txn act: 1.1

What do the screens show for `O=C(CN(Cc1ccco1)C(=O)CNS(=O)(=O)c1ccccc1)NCc1ccccc1`?
MT1-MMP txn act: 1.1; Smad3 inh: -17; Measles CPE: 14

Results for COc1cc(NC(=O)Cc2ccccc2)cc(OC)c1 ?
MT1-MMP txn act: 1.1; Smad3 inh: 2; Measles CPE: 59*

How did Cn1ncc2c(Nc3ccc(-c4ccccc4)cc3)ncnc21 do in these assays?
MT1-MMP txn act: 1.6; Measles CPE: 75*

What do the screens show for `CC(=O)N1CC=CC1(C)C(=O)NCc1ccc(C)o1` (stereo not given)?
MT1-MMP txn act: 0.9

What do the screens show for `COC(=O)[C@@]1(Cc2ccccc2)[C@H]2c3cc(C(=O)N(C)C)n(CCF)c3C[C@H]2CN1C(=O)c1ccccc1`?
MT1-MMP txn act: 1.1

Results for Cc1cc2cc3c(=O)[nH]c(=O)[nH]c3nc2cc1C ?
Smad3 inh: -131

What do the screens show for `CC(C)CCNC(=O)C(c1cccnc1)N(Cc1ccccc1)C(=O)Cn1nnc2ccccc21` (stereo not given)?
MT1-MMP txn act: 1.3; Smad3 inh: 9

Results for COC(=O)CC[C@@H](C)[C@@H]1CC[C@@H]2[C@H]3CC[C@H]4C[C@@H](O)CC[C@]4(C)[C@@H]3CC[C@]21C ?
Smad3 inh: 37

Results for CC(C)[C@H](Nc1ncnc2nc[nH]c12)C(=O)O ?
Smad3 inh: -1
